Inconclusive results are not listed. Active and inactive are the calls of the source. Calls follow the shape of the dose curve; as a rule, active = well fitted inhibition curve with a large enough effect; inconclusive = small, poorly fitted or top-dose-only effect; inactive = flat fitted curve, though single readings scatter.
Key:
CRL-7250 = normal cell line; assay: Cytotoxic Profiling of Annotated Libraries Using Quantitative High-Throughput Screening (AID 1296008); settings: Five cell lines viability, CellTiter-Glo ATP luminescence, 48-72 h; max response: active compounds read low; as to max response: % is scaled to controls: 0 for no effect and ±100 for the full control effect
Procedure, shortened: (§1)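 Cytotoxicity was measured as CellTiter-Glo ATP luminescence, read after 10 min at room temperature. Compound treatment of the cells lasted 48 or 72 hr at 37 degrees Celsius in a qHTS format.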

HaCat [1] = assay: as above; settings: Five cell lines viability, CellTiter-Glo ATP luminescence, 48-72 h; max response: active compounds read low
Procedure, shortened: as §1

KB-3-1 = assay: as above; settings: Five cell lines viability, CellTiter-Glo ATP luminescence, 48-72 h; max response: active compounds read low
Procedure, shortened: as §1

NIH3T3 = assay: as above; settings: Five cell lines viability, CellTiter-Glo ATP luminescence, 48-72 h; max response: active compounds read low
Procedure, shortened: as §1

HACAT [2] = assay: qHTS assay to identify novel small-molecules to repurpose for Merkel cell carcinoma treatment (AID 1296009); settings: MCC and control cell lines, CellTiter-Glo viability, 72 h; at 44.8 µM (top of the series) unless noted
Procedure, shortened: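 72 hr, 37 degree celsius; NPC 8-pt / MIPE 11-pt dose response; compound pinned in DMSO; CellTiter-Glo, 10 min RT, luminescence; normalized to no-cell and DMSO controls.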

Measured: max response
Also: nearly all actives have a fitted effect of over 60% in size.

CC(C)(O)c1ccc2c(c1)ncn2-c1cccc(-c2ccccc2C#N)c1
inactive: CRL-7250 | HaCat [1] | KB-3-1 -0.453% | NIH3T3 | HACAT [2]

CC(=O)O[C@@H]1CC2C(C)(C)C(=O)C=C[C@]2(C)C2CC[C@@]3(C)[C@H](c4ccoc4)OC(=O)[C@H]4O[C@]43[C@@]21C (stereo not given in full)
inactive: CRL-7250 | HaCat [1] | KB-3-1 | NIH3T3 -4.81% | HACAT [2] inactive [at 17.4 µM]

CCCNCCc1ccc(NS(=O)(=O)c2ccc(OC(F)(F)F)cc2)cc1
inactive: CRL-7250 -2.99% | HaCat [1] | KB-3-1 -2.39% | NIH3T3 | HACAT [2]

CCCC(=O)C1(c2ccccc2)CCN(C(=O)[C@@H](Cc2ccc(OC)cc2)NC(=O)[C@@H](N)Cc2cncn2C)CC1
inactive: CRL-7250 3.05% | HaCat [1] | KB-3-1 -9.44% | NIH3T3 -0.497% | HACAT [2]

C=C1C(=O)OC2CC(C)C(CCC(C)O)=CCC12 (stereo not given)
inactive: CRL-7250 -9.97% | HaCat [1] | KB-3-1 | NIH3T3 -1.15% | HACAT [2]

Cc1cccc(N2CCN(C(=O)c3cc(S(=O)(=O)N(C)C)ccc3N3CCCC3)CC2)c1C
inactive: CRL-7250 -10.2% | HaCat [1] | KB-3-1 | NIH3T3 -5.43% | HACAT [2]

Reference: PubChem BioAssay (NCATS)
